Experimental data taken from the OligoGym collection.
Also: reference of the scale not given here.

These sequences were tested against RAB28 (assay: pooled miR-30 sensor sort-seq; sequence = guide strand). Conditions: shRNA.
TTATTGTTCGCATATGCTCCAA showed a sensor-assay potency score (higher = more potent) of -0.667. ATTTGTAATATCATATACCAAG gave a sensor-assay potency score (higher = more potent) of -1.51. TAACAGTCCTTGACATAGGTTC showed a sensor-assay potency score (higher = more potent) of -0.143. In the case of TTAACAGTCCTTGACATAGGTT, the sensor-assay potency score (higher = more potent) is reported as -0.695. In the case of TTGAAGGGTAACATTCAAGTTT, the sensor-assay potency score (higher = more potent) is reported as -0.65. TTATCCAACATTTTGCCTCCTA was tested, and the sensor-assay potency score (higher = more potent) was 0.54. Sequence TTTGTTTGTACTGTTTCCCAAA has a sensor-assay potency score (higher = more potent) of -0.914. TTTGATAATTTGTAATATCATA was tested, and the sensor-assay potency score (higher = more potent) was -1.64. TATTTATCCAACATTTTGCCTC gave a sensor-assay potency score (higher = more potent) of -0.421. For TATTGTTCGCATATGCTCCAAA, the sensor-assay potency score (higher = more potent) was -0.803. Sequence TAGTTAAGGAGGTCTTCCCGGA has a sensor-assay potency score (higher = more potent) of -0.69.

Each sequence was assayed against RAB3D in the same assay as above. Conditions: shRNA.
TATAGTCGAAGTTCTGATCTGC was tested, and the sensor-assay potency score (higher = more potent) was 0.851. TAGCAGTTTGAACATATAGTCG was tested, and the sensor-assay potency score (higher = more potent) was -0.969. For TTCACATTGATGTTCTCCTTGG, the sensor-assay potency score (higher = more potent) was -0.53. Sequence TTGATGTTCTCCTTGGCACTGG has a sensor-assay potency score (higher = more potent) of -0.145. TTGAACATATAGTCGAAGTTCT showed a sensor-assay potency score (higher = more potent) of 0.33. For TGAACCATCTTCCACCAGCTTG, the sensor-assay potency score (higher = more potent) was -1.09. Work on TAAGCTAGAAGGCACCACGGAT yielded a sensor-assay potency score (higher = more potent) of -0.984. Sequence TTCTGATCTGCTGCATCCCGTG has a sensor-assay potency score (higher = more potent) of -1.02. TATCAGTAGCAGTTTGAACATA was tested, and the sensor-assay potency score (higher = more potent) was -1.09. For TTGACCTTGAAATCGATGCCCA, the sensor-assay potency score (higher = more potent) was -0.115. Sequence TTGGAATCCAGAAAGTTCGTGG has a sensor-assay potency score (higher = more potent) of 0.567. Sequence TTGCTGCCTGAGCTGGAGCTGG has a sensor-assay potency score (higher = more potent) of -1.52.

Each sequence was assayed against RAB3GAP2 in the same assay as above. Conditions: shRNA.
In the case of TTTATTCCACTGAACAACGTAC, the sensor-assay potency score (higher = more potent) is reported as -0.27. TTACAGGCAACACACCATCTTT was tested, and the sensor-assay potency score (higher = more potent) was -1.36. Sequence TTAATTGACTGACAGACTCATA has a sensor-assay potency score (higher = more potent) of -0.923. TATGAGACAATCCTCCAGCTGT was tested, and the sensor-assay potency score (higher = more potent) was -0.612. TTCTGTGGGATCTTTGACCTTT gave a sensor-assay potency score (higher = more potent) of 0.671. TAAAACACAATCTTGGAGCCAG showed a sensor-assay potency score (higher = more potent) of 0.291. Sequence TTGACTGACAGACTCATAGAGT has a sensor-assay potency score (higher = more potent) of -0.525. For TTTGCTGTGAAGCAGAGTCTGA, the sensor-assay potency score (higher = more potent) was -0.886. In the case of TTCAAGTGTTCTATTGACCTAA, the sensor-assay potency score (higher = more potent) is reported as 0.6. TTATTTACTAGTTTAGCTGTTG was tested, and the sensor-assay potency score (higher = more potent) was 0.0265. TTCAGTGTTTTGAAGGTCCTGG was tested, and the sensor-assay potency score (higher = more potent) was -0.334.

Each sequence was assayed against RABGEF1 in the same assay as above. Conditions: shRNA.
TTGAATGGCAAGATCTTTCTTC was tested, and the sensor-assay potency score (higher = more potent) was 0.743. Work on TTATCTTCTCGACTCTTTCTGG yielded a sensor-assay potency score (higher = more potent) of -0.279. Sequence TTGGCTTCATTCATGATCCTTT has a sensor-assay potency score (higher = more potent) of 0.202. TTCATTAACAGGGACACACAGC gave a sensor-assay potency score (higher = more potent) of -0.293. TTTCTTGCACAGGAGATCCGAT was tested, and the sensor-assay potency score (higher = more potent) was -0.404.
